Several values for one entry are separate records, joined by “and”; a condition that tells them apart may be missing. Equal entries are not always repeated. Inconclusive results are not listed. Entries that show only a call come without a potency. Activity calls are given as the source filed them. The call rests on the fitted dose curve; in most records, active means well fitted cell-killing curve with a large enough effect; inconclusive means small, poorly fitted or top-dose-only effect, or effect the other way; inactive means no such curve, though single readings can be large or run the other way.
Potency means the concentration at half of the fitted maximal effect.

This experiment in a line: qHTS of pediatric cancer cell lines to identify multiple opportunities for drug repurposing: Confirmatory screen for LAN-5 cells (AID 1347113). Further: nearly all actives have a fitted effect of over 65% in size. The note with it: LAN-5 neuroblastoma cell viability; series mostly up to 45.9 µM. An excerpt:
Drug repurposing or repositioning has been offered as a strategy for drug development in oncology programs. This approach has special potential for childhood cancers and other rare or orphan diseases, where the expected return on new drug development has been a disincentive to pharmaceuticals.
In this project we exploit the poly-pharmacology of drugs to discover new indications via phenotypic screening of a panel of 19 well-characterized cell lines derived from solid tumors seen in children and adolescents. The goal is to identify approved drugs with previously unrecognized anticancer properties that has the potential to reveal new mechanisms and biological processes involved in carcinogenesis or drug resistance. We employed a titration-based paradigm (quantitative high-throughput screening or qHTS), where all compounds were tested at multiple concentrations for their effect on cell viability. Concentration-response curves (CRCs) were derived directly from the primary screen, and both potency and efficacy values were used to identify compounds with robust bioactivity profiles. We screened the NIH Chemical Genomics Center (NCGC) Pharmaceutical Collection (NPC) and Mechanism Interrogation Plate (MIPE) small molecule collections of approved and investigational compounds against these cell lines; and measured metabolically active cells after 48 hours of compound treatment as a proxy for cell viability.
Assay Submitter: Nathalia J. Martinez, National Center for Advancing Translational Sciences, National Institutes of Health, Rockville, MD, USA; email: natalia.martinez@nih.gov
[1] Shen, M et al. Quantitative high-throughput phenotypic screening of pediatric cancer cell lines identifies multiple opportunities for drug repurposing. Oncotarget 2017 Dec 19;9(4):4758-4772. PMID 29435139.
The cells were obtained from University of North Carolina (UNC), Pediatric Preclinical Testing Program (PPT), and Coriell Institute (CI).
qHTS cell viability assay:
Cells were assayed in growth media at a density of 500-1,000 cells/well. Five microliters of cells were dispensed into 1,536-well, white, solid-bottom, TC-treated plates (Greiner Bio One) using a multidrop dispenser and incubated at 37 degrees C, 5% CO2, under a humidified atmosphere for 5 hours. Twenty-three nanoliters of compounds and controls (neutral control DMSO or positive control bortezomib at final concentration of 2.3 µM) were subsequently transferred by Kalypsys pintool. For primary screens, the MIPE collection was tested at 11-point dilutions (final concentrations range from 0.78 nM to 46 µM) and the NPC collection at 8-point dilutions (final concentrations range from 0.59 nM to 46 µM). Compounds tested in follow-up screens were assayed at 11-point dilutions. Cells were incubated for 48 hours, followed by addition of 3 µL of CellTiter-Glo (Promega). After a 15 min incubation at room temperature, samples were analyzed for luminescence intensity using a ViewLux High-throughput CCD imager equipped with clear filters.
As for `Cc1cc(C2CCCCC2)n(O)c(=O)c1`, the Potency is 5.85 µM (active).
Then `CN(C)c1ccc(O)c2c1C[C@H]1C[C@H]3[C@H](N(C)C)C(=O)C(C(N)=O)=C(O)[C@@]3(O)C(=O)C1=C2O`, with “inactive”; and `O=C1c2c(O)cc(O)cc2OC(c2ccc(O)c(O)c2)C1O` (stereo unspecified), with “inactive”; and `CC[C@]1(O)C[C@H]2CN(CCc3c([nH]c4ccccc34)[C@@](C(=O)OC)(c3cc4c(cc3OC)N(C=O)[C@H]3[C@@](O)(C(=O)OC)[C@H](OC(C)=O)[C@]5(CC)C=CCN6CC[C@]43[C@@H]65)C2)C1`, with 58.5 nM (active) and 827 nM (active).
In the case of `CCCCc1ccc2nc(NC(=O)OC)[nH]c2c1`, the Potency is 8.27 µM (active).
Regarding `CC1(C)C(=O)N(CCN2CCC(C(=O)c3ccc(F)cc3)CC2)c2ccccc21`, the Potency entry is “inactive”.
To `C=C(c1ccc(C(=O)O)cc1)c1cc2c(cc1C)C(C)(C)CCC2(C)C` belongs “inactive”; to `C[C@]12CCC(=O)C=C1CC[C@@H]1[C@H]2[C@@H](O)C[C@@]2(C)[C@H]1CC[C@]2(O)C(=O)CO`, “inactive”.
As to `Oc1ccc(-c2nc(-c3ccc(F)cc3)c(-c3ccncc3)[nH]2)cc1`, the Potency is 1.04 µM (active).
For `CCOc1cc(CC(=O)N[C@@H](CC(C)C)c2ccccc2N2CCCCC2)ccc1C(=O)O`, the Potency result was “inactive”.
Consider `Cc1ccc(Nc2nccc(N(C)c3ccc4c(C)n(C)nc4c3)n2)cc1S(N)(=O)=O`, for which the Potency entry is “inactive”.
Take `CN(C)c1ccc2nc3ccc(=[N+](C)C)cc-3sc2c1`: the Potency was 3.69 µM (active).
To `CC(C)C[C@H](NC(=O)[C@H](Cc1ccccc1)NC(=O)c1cnccn1)B(O)O` belongs 0.0329 µM (active); to `Nc1ccn([C@@H]2O[C@H](CO)[C@@H](O)C2O)c(=O)n1` (stereo partly specified), “inactive”; to `O=C(CCc1ccc(O)cc1)c1c(O)cc(O)cc1O`, “inactive”.
As for `c1cnc2cc3c(cc2n1)C1CNCC3C1`, the Potency result was “inactive”.
On to `Nc1ncn([C@H]2C[C@H](O)[C@@H](CO)O2)c(=O)n1`, for which the Potency result is “inactive”.
On to `CC(S)C(=O)NCC(=O)O` (stereo unspecified), for which the Potency entry was “inactive”.
For `CCN(CC)C(=S)SSC(=S)N(CC)CC`, the Potency was 0.147 µM (active).
Then `O=C(NCC1CCCCN1)c1cc(OCC(F)(F)F)ccc1OCC(F)(F)F` (stereo unspecified), with “inactive”; and `Clc1ccc(C(Cn2ccnc2)OCc2ccsc2Cl)c(Cl)c1` (stereo unspecified), with 20.8 µM (active).
